Laboratory results published in the supplement of paper PMC6555819.

Tests used:
Assay in all cases: PBM binding z-score (relative to random genomic background probes); higher = stronger binding; sequences stand for … in GC…GCGATTGACAGCGTAGAATGAAGG
[1] = system: RARb homodimer (NR concentration 270 nM)
Outline: (§1)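 Custom Agilent 4×180K protein-binding microarrays carried double-stranded probes, each with a 34-nt variable region. These regions held direct-repeat seeds, single-nucleotide variants, half-site ablations and random human genomic background sequences. Ligand-free nuclear receptor dimers were incubated on the arrays for 1 h, antibodies against each partner (one per run) detected binding, and scanned fluorescence was regression-normalized. Binding z-scores take the random background probes as reference.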

[2] = system: RARg:RXRa (NR concentration 270 nM, RXRa partner concentration 90 nM)
Outline: as §1

[3] = system: RARg homodimer (NR concentration 270 nM)
Outline: as §1

[4] = system: RXRa DBDmut IVT, anti-RXR (DBD mutation: RXRa K156A/R161A, NR concentration 90 nM)
Outline: as §1

[5] = system: RXRa homodimer (NR concentration 180 nM)
Outline: as §1

[6] = system: THRa:RXRa (NR concentration 90 nM, RXRa partner concentration 90 nM)
Outline: as §1

[7] = system: THRa homodimer (NR concentration 90 nM)
Outline: as §1

[8] = system: VDR homodimer (NR concentration 270 nM)
Outline: as §1

Sequence	PBM binding z-score [1]	PBM binding z-score [2]	PBM binding z-score [3]	PBM binding z-score [4]	PBM binding z-score [5]	PBM binding z-score [6]	PBM binding z-score [7]	PBM binding z-score [8]
TCAGACAGGTGAATGTAACTCAGGTACGCAGTCG	0.305	0.399	0.476	1.01	0.802	0.274	0.15	0.463
GCTAGTTGGTCAGTAAAAGGTCATACACCGGTCG	4.93	4.81	3.6	0.515	4.8	3.39	1.35	2.09
GCTGCTAGGTCAACTGATAGTCAGCTAAAGCTCG	3.15	4.31	5.07	1.68	2.75	2.74	0.622	0.0089
TCTTGTAGATCAGCAGGTTAAGTAAGCTGGCCAA	0.124	-0.106	-0.396	0.597	0.384	0.37	-0.0624	-0.499
AGCACGAGGGCACGCTGAGTTGATAGCAGAGTAG	1.33	1.97	2.42	1.87	1.52	2.05	0.103	0.992
ACTCGGAGTACAAAGGTCAGAGCTACGCCAGTGA	4.27	5.22	4.7	2.11	5.37	2.64	-0.258	1.63
CCTTACGGGTCAAGGTTCTAGCACGGGTGGTACG	3.2	4.78	4.47	0.551	4.96	2.39	0.0737	1.51
CCTACTGGGCCAAAGGTAATTGATTCCAATGCTC	0.00337	0.0107	0.0633	-0.288	0.00386	0.0403	-0.123	-0.113
ACTAGCAGACCAAGTTTGGGTCACTCAAACAAAG	1.57	0.911	0.702	-0.0274	0.79	1.98	0.78	0.00842
GCTAGTTGTTCAGTAAAAGGTCACACACCGGTCG	5.07	4.7	4.28	0.628	5.06	3.39	1.77	1.84
AATACAGGGTCTTCGTAGGCCAGAGTACGCACAG	0.449	0.222	0.45	0.168	0.437	1.6	-0.387	0.396
TAGCCTAGGTCATGGGCCAGTCTACCACGCGAAC	2.8	4.32	4.43	-0.0274	3.69	2.93	1.09	0.0195
CCTAGCAGGGCAGGGTCACTCAAGCATTTCGCTT	3.05	3.61	3.01	0.33	4.08	2.8	0.567	1.75
ATCTCTAGGTAAAGATAGTTCAGTCAATGCAAAT	0.999	0.494	0.808	0.26	0.151	0.889	-0.0396	0.66
TCATTTAGGTAAACAGGTGAAAGTCCGTAAGTTA	1.09	0.646	0.406	1.59	0.903	1.52	1.13	0.754
GCTAGCAGGCCGTTTGGGTCACTCAATGACGGGC	1.43	0.678	0.649	-0.318	0.67	1.61	0.166	0.089
AGAATGAGTTTATACGTAGATCAGGGAAGAAAGT	-0.157	0.14	0.357	3.89	-0.175	-0.0164	-0.368	3.35
CAAACTAGGTCAAGAGGTCGAAGTCCGCTTCCCG	4.4	6.21	5.88	1.72	5.59	3.34	1.01	2.2
CCTACTGGGCCAAAGGTCAATGATTCCAATGCTC	4.35	5.54	4.85	0.831	5.74	3	0.607	1.25

Sequence	PBM binding z-score [1]	PBM binding z-score [2]	PBM binding z-score [3]	PBM binding z-score [4]	PBM binding z-score [5]	PBM binding z-score [6]	PBM binding z-score [7]	PBM binding z-score [8]
CCTCGGAGGACAACAGGAGGTCAGGGCTGCCAGA	3.69	3.63	3.49	-0.237	2.24	2.96	1.34	0.949
GCTAGTTGGTCAGTAACAGGTCACACACCGGTCG	3.38	2.86	2.06	0.0356	2.11	2.13	1.06	0.753
ACATGTAGGTTACATCCGGGTCATTCAGGCTATG	3.01	3.84	2.29	1.4	3	3.83	2.85	3.73
ACTAGCAGGCCGAGTTTGGGTCACTCAAACAAAG	1.65	1.04	0.63	-0.134	0.562	2.17	0.853	0.396
ATACCAGGGTGATCGTGAGGTCGTTGATACTAAC	1.83	2.26	0.727	0.415	1.78	3.38	2.62	2.64
ACTATTAGTTGAGACGATGGCAACCGATAGGTTG	-0.57	0.459	0.26	0.0509	0.0596	-0.111	-0.705	0.236
TCATATAGGTAAAGGTGACAGTCGAACGATATGA	1.42	1.61	1.5	0.827	2.06	1.38	-0.0654	-0.0372
TCGAGTAGGTTAGTGGGGGCATTCAGCCAACATA	1.75	1.55	1.14	1.36	1.34	2.29	1.16	3.31
CACACAGGGTCAGCTAGGCCAGAGTAGGGACGGC	3.23	4.52	4.78	1.76	4.03	3.04	0.987	2
CCCACTGGGCCAAAGGTCATTGATTCCAATGCTC	4.72	5.82	4.39	0.468	6.2	3.27	0.821	2.28
AGAACGAAGGCAATGAGTTGATAGCACGGGTGGC	-1.03	-0.228	-0.122	-0.299	-0.105	-0.732	-1.11	-0.223
CCTGCCAGGTCAATGGTCAGCTAAAGCAGCTCGC	3.05	3.74	4.06	1.44	2.57	3.19	1.4	0.0635
CCAGACAGTTGAAAGGTAACTCAGTCTGGTACGC	0.351	0.456	0.357	0.511	0.993	0.38	-0.129	-0.355
ACTCGGAGGACAAAGGTCAGAGCCACGCCAGTGA	4.56	6.18	5.6	1.27	6.11	3.55	0.686	1.13
TAACCTAGGTCATTCAGGGGCCAGTATAGAAAGC	3.95	6.73	5.25	2.62	3.87	3.83	1.26	2.58
CCTGCTAGGTCAATGGTCAGCAAAAGCAGCTCGC	2.84	3.57	4.83	1.78	2.47	2.16	0.37	0.312
CCGGACAGGTGAAAGGTAACTCAGTCTGGTACGC	0.991	1.57	0.863	-0.0224	1.89	0.766	0.12	0.0749
AGTCAAAGTTCACTAGGTAGCGTAAGATTCAGCT	3.47	4.95	5.68	4.01	3.68	1.66	-0.346	3.7
CAAACTAGGTCACCGGAAGGTCAAAGTCCGCATG	5.88	8.43	7.82	2.05	6.69	4.6	2.95	3.43

Sequence	PBM binding z-score [1]	PBM binding z-score [2]	PBM binding z-score [3]	PBM binding z-score [4]	PBM binding z-score [5]	PBM binding z-score [6]	PBM binding z-score [7]	PBM binding z-score [8]
TGAATGAGGTTATAAGATTAGGGAACGTTGCAAA	0.24	1.43	1.01	0.551	1.87	1.68	0.15	0.323
GGAGCGAGGGCATTCGAGTTGATAGCATGGCGAT	0.497	0.849	1.26	2.53	0.554	3.15	-0.906	3.06
TCTATTAGTTGAAGAGCAACCGACGAGTCCGTTT	-0.385	-0.11	-0.0161	1.36	0.301	-0.14	-0.463	1.23
CCTAGCCGGCCAGGGTCACTCAAGCATTTCGCTT	2.68	3.09	2.37	0.0811	3.47	2.91	1.08	1.38
CAAACTAGGTCACGAAAGGTCAAACTCGAATGAC	5.84	8.21	9.05	2.91	8.85	5.26	2.82	4.06
CCGACTGGGGCTAGGTTACCATAACGCACAGCCA	0.542	0.00576	0.24	-0.639	0.166	0.173	-0.0667	-0.608
TCATATAGGTAAAAGGTGAACGTCGGTGTGGTAA	2.19	2.22	1.26	1.84	2.94	1.84	0.67	0.547
CGTCAAAGTTCAACTAAGCTAACGTAAAGCACGC	4.31	5.83	6.59	4.75	5.2	2.48	0.187	3.66
CCGAGTGGGGCAAGGTTACCATAACGCACAGCCA	1.3	1.07	1.2	-0.421	1.3	1.53	0.265	0.121
CAAACTAGGTCAAGGTCAAAGTTGGTTTGTGCCA	5.15	6.1	6.67	3.1	6.01	4.39	3.85	4.14
TCTCGGAGGACACGAAAGGTCAGAGCCCGACATC	4.82	4.91	5.5	0.988	3.95	3.67	1.25	1.26
CCTACTGGGCTATTCAGAGGTCATTGATCATATG	3.63	3.55	2.52	1.07	3.56	3.16	1.28	3.02
TCATATGGGTAAATGCTAGGTGAAAGTCCGATCT	0.561	0.294	-0.0205	0.923	0.517	1.38	0.395	-0.156
ACAGACAGGTGTGTGAAGGTAACTCAGCTGGACG	-0.271	-0.0907	-0.134	-0.313	0.0111	-0.0622	-0.902	-0.49
ATCTCTAGGTAGGACTCAGTTCAGTGAAGAACGC	0.778	0.159	0.0916	0.747	0.071	0.569	0.909	1.66
TCATATAGGTAAACAGGTGAAAGTCCGTAAGTTA	0.747	0.484	0.254	1.68	1.04	0.795	0.578	0.358
TGAGTGAGGTTAAAGATCAGGGAACGTGGCGTCG	1.06	2.51	1.37	1.05	4.01	2.43	0.575	0.834
TCGAGTAGGTTGGGGGCATTCAGAATGGCGTCGA	1.42	1.32	0.732	1.74	1.57	2.11	1.52	3.27
